The supplement of paper PMC9337992
± gives the standard deviation of the averaged measurements.

What follows are molecules tested on MDAMB468 (assay: cell proliferation (confluence) relative to DMSO control; higher = less growth inhibition). Conditions: 5 uM; 6 d.
Protocol: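 Epigenetic chemical probe screen: 15 TNBC cell lines, 500 cells per well in 384-well plates, treated with 5 uM of each of 36 SGC probes for 6 d. Confluency was imaged by IncuCyte ZOOM and normalised to DMSO control wells. Four replicate wells per compound.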

| SMILES | cell proliferation [%] |
| --- | --- |
| CCOC(=O)CCNc1cc(N2CCc3ccccc3CC2)nc(-c2cccnc2)n1 | 71.9 ± 10 |
| Cn1cc(CCn2cnc(-c3cnn(C)c3)c2-c2ccc(C#N)cc2)cn1 | 55.5 ± 13 |
| CCC(=O)N1CCOc2c(cc(-c3ccc(OC)c(OC)c3)cc2OC[C@H]2CCCN(C)C2)C1 | 37.1 ± 9 |
| COc1cc(-c2cn(C)c(=O)c3cnccc23)c(OC)cc1CN(C)C | 53.6 ± 13 |
| COc1ccccc1S(=O)(=O)Nc1ccc2c(c1)CN(C)C(=O)N2 | 23.2 ± 2.7 |
| CCCOc1ccn2c(C(C)=O)cc(-c3ccccc3S(C)(=O)=O)c2c1 | 66 ± 5.1 |
| O=C(c1ccc(C(=O)N2CCC(N3CCCC3)CC2)c(Nc2ccccc2)c1)N1CCC(N2CCCC2)CC1 | 74.9 ± 8.6 |
| CC(C)Oc1ccc(-c2c[nH]cc2CN(C)CCO)cc1 | 37 ± 7.3 |
| COc1c(C)cc(NC(=O)c2nn(Cc3ccc(F)cc3)c3c2CN(C(=O)c2ccc[nH]2)C[C@]3(C)C(N)=O)cc1C | 35.5 ± 4.7 |
| CC(C)Oc1ccc(-c2c[nH]cc2CN(C)CCN)cc1 | 19.3 ± 5.7 |
| COc1ccccc1C(=O)Nc1cc2c(cc1N1CCCC1)n(C)c(=O)n2C | 39.3 ± 3.8 |
| COc1cc(C#N)ccc1S(=O)(=O)Nc1ccc2c(c1)cc(C)c(=O)n2C | 40.4 ± 6.3 |
| CCn1cc(-c2cccc(C(F)(F)F)c2)c2sc(C(=N)NC3CCS(=O)(=O)CC3)cc2c1=O | 29.1 ± 4.8 |
| O=C([C@@H](Cc1cccc(C(F)(F)F)c1)NS(=O)(=O)c1cc(F)c2c(c1)CCNC2)N1CCCC1 | 50.5 ± 25 |
| Cc1cc(=O)n(C)c2cc(N3C(=O)CC[C@H](NS(=O)(=O)CC(C)C)[C@H]3c3ccc(Cl)cc3)ccc12 | 59.3 ± 2.4 |
| CC(C)N(CCCNC(=O)Nc1ccc(C(C)(C)C)cc1)C[C@H]1O[C@@H](n2cc(Br)c3c(N)ncnc32)[C@H](O)[C@@H]1O | 54.2 ± 14 |

| SMILES | cell proliferation [%] |
| --- | --- |
| O=C(NC[C@H](O)CN1CCc2ccccc2C1)c1ccnc(NC2CCC2)c1 | 32 ± 1.8 |
| CCOC(=O)CCNc1cc(N2CCc3ccccc3CC2)nc(-c2ccccn2)n1 | 9.55 ± 1.9 |
| O=C(NCC(=O)N1CCCC1)Nc1ccc2cnccc2c1 | 40.6 ± 15 |
| CCCc1cc(C)[nH]c(=O)c1CNC(=O)c1cc(-c2ccc(N3CCN(C(C)C)CC3)nc2)cc2c1cnn2C(C)C | 13.3 ± 14 |
| CC[C@H](C)n1cc(C)c2c(C(=O)NCc3c(C)cc(C)[nH]c3=O)cc(-c3ccc(N4CCNCC4)nc3)cc21 | 15.4 ± 9 |
| COc1cc2c(NC3CCN(C(C)C)CC3)nc(C3CCCCC3)nc2cc1OCCCN1CCCC1 | 67.2 ± 8 |
| O=C(/C=C/N1C[C@H]2C[C@@H]1CN2c1ccccn1)c1ccccc1O | 75.6 ± 6.1 |
| Clc1cc2c(NC3CCCC3)nnc(-c3ccncc3)c2cc1Cl | 56.9 ± 7.9 |
| CN(C)[C@H]1CN(C2CCc3cccc(F)c32)C[C@@H]1c1ccc(N2CCN(S(C)(=O)=O)CC2)cc1 (some centres not stated) | 62.7 ± 4.4 |
| CNCCN1CCC(OCc2ccccc2)CC1 | 37.4 ± 6.8 |
| COc1cc2c(cc1OCCCN1CCCC1)N=C(N)C21CCC1 | 71.6 ± 11 |
| CCN(C(=O)CO)[C@H]1CN(/C(=N\C#N)Nc2cccc(OC(F)F)c2)N=C1c1ccc(Cl)c(Cl)c1 | 55.2 ± 6 |
| CCCc1cc(C)[nH]c(=O)c1CNC(=O)c1cc(-c2ccnc(N3CCN(C)CC3)c2)cc2c1cnn2C(C)C | 67.7 ± 12 |
| Cc1nnc2c3ccccc3c(N[C@@H](C)[C@H](c3ccccc3)N(C)C)nn12 [L-moses] | 41 ± 3.8 |
| CCCc1cc(C)n(C)c(=O)c1CN(C)C(=O)c1cc(-c2ccc(N3CCN(C(C)C)CC3)nc2)cc2c1cnn2C(C)C | 70.4 ± 6.3 |
| COc1ccc(CCc2nc3cc(-c4c(C)noc4C)ccc3n2C[C@H](C)N2CCOCC2)cc1Cl | 32.8 ± 4 |
